Screening data deposited in PubChem by The Scripps Research Institute Molecular Screening Center.
CHO-K1 Ca antag – counter-screen for M1 antagonists: effect in parental CHO-K1 cells | AID 602250 | ATP-induced calcium, Fluo-8 fluorescence | 0.6% of 360,000 active | inhibition, % at 3 µM;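 active = inhibition above a per-plate cutoff, the plate's mean sample inhibition plus 3 SD, cut at about 24% in these data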
CHO-K1 Ca PAM – M1 PAM counterscreen hit in parental CHO-K1 cells. ATP EC20, Fluo-8 calcium fluorescence; 0% at ATP EC20, 100% at ATP max. activation, % at 3 µM. 0.02% of 360,000 active;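 active = activation above the run cutoff, the mean activation of all test compounds plus 3 SD, cut at about 40% in these data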;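 also: peak over basal fluorescence ratio in a 140 s read after ATP addition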
CHO-K1 Ca ag – M1 agonist counterscreen hit in parental CHO-K1 cells | Fluo-8 calcium fluorescence; scaled to maximal ATP response, vehicle zero | activation, % at 3 µM | 0.48% of 360,000 active | AID 602248; in the data active = activation above about 15%;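 also: untransfected CHO-K1 host cells lacking M1 receptor as counterscreen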
CHRM1 PAM – human CHRM1 positive allosteric modulation | P11229 | CHO-K1 hM1, Fluo-8 calcium fluorescence, ACh EC20; 0% = ACh EC20, 100% = maximal ACh | activation, % at 3 µM | 0.088% of 360,000 active; in the data active = activation above about 19%, passing the limit was not always enough
Target sequence (P11229 whole entry, looked up): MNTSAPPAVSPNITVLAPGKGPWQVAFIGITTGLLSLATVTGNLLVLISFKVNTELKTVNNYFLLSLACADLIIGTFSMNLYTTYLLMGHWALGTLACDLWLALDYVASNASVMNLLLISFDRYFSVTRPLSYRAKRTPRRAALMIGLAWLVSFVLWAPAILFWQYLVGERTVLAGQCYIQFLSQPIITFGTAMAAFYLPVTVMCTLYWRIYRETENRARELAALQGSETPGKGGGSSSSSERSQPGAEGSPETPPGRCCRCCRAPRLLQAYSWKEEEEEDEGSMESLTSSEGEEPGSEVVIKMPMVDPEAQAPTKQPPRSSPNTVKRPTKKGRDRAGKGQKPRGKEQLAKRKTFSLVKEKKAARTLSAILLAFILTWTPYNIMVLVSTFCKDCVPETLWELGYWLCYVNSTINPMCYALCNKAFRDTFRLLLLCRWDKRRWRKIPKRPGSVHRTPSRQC
CHRM1 antagonist – blocks human M1 muscarinic receptor; CHO-K1 hM1, Fluo-8 calcium fluorescence, ACh EC80 antagonist; inhibition, % at 3 µM; 1.3% of 360,000 active;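 active = percent inhibition above its own plate's cutoff, namely the mean of that plate's compound wells plus 3 SD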;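 also: peak over basal fluorescence ratio during 140 s after agonist addition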
CHRM1 agonist – agonists of human M1 muscarinic receptor. 0.33% of 360,000 active. AID 588814. CHO-K1 hM1, Fluo-8 calcium fluorescence, agonist mode; 0% DMSO, 100% acetylcholine EC100. activation, % at 3 µM;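 active = activation above the run's mean compound activation plus 3 SD, cut at about 16% in these data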;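 also: peak over basal fluorescence ratio within a 140 s kinetic read after compound addition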
A number is an active result; . = inactive; / = not tested or not shown. Hits are enriched below; roughly 2.3% of the tested compounds scored in any of these assays.

SMILES | CHO-K1 Ca antag | CHO-K1 Ca PAM | CHO-K1 Ca ag | CHRM1 PAM | CHRM1 antagonist | CHRM1 agonist
C[C@@H]1CN([C@H](C)CO)C(=O)CCCn2cc(nn2)CO[C@H]1CN(C)S(=O)(=O)c1ccc(F)cc1 | 26 | . | . | . | . | .
CCN(CC)S(=O)(=O)c1ccc(NC(=O)C2c3ccccc3Oc3ccccc32)cc1 | . | . | . | . | . | 19.8
Cc1ccc(S(=O)(=O)N2C[C@H]3C(=O)C[C@@H](c4ccccc4)N(S(C)(=O)=O)[C@H]3C[C@H]2c2ccccc2)cc1 | . | . | . | . | . | .
COc1ccc(CCNC(=O)CNS(=O)(=O)c2ccc(Cl)cc2)cc1 | 24.0 | . | . | . | . | .
O=C1CN(S(=O)(=O)c2cc(C(F)(F)F)ccc2Cl)CCN1 | . | . | . | 30 | . | .
O=C(Nc1ccc(S(=O)(=O)N2CCCCC2)cc1)c1ccccc1Cl | . | . | . | . | . | .
CCOC(=O)c1c(C)cc2c(CO)n[nH]c(=O)c2c1C | . | . | . | . | . | .
COc1ccc(N(CC(=O)Nc2ccc(F)c(Cl)c2)S(=O)(=O)c2c(C)noc2C)cc1 | 26 | . | . | . | . | .
O=C(NCc1cccnc1)c1ccc(S(=O)(=O)N2CCCCC2)cc1 | . | . | . | . | . | .
O=c1c2ccc(F)cc2sn1-c1ccccc1 | . | . | . | . | . | 16
Nc1ccn([C@@H]2O[C@H](C(=O)NCc3ccc4c(c3)OCO4)[C@@H](O)[C@H]2O)c(=O)n1 | . | . | . | . | . | .
COc1ccc2oc(=O)c(C(=O)NCc3ccc(F)cc3)cc2c1 | . | . | 16 | . | . | .
Cn1cc(CN2CCC(C(=O)NC(c3ccc(-c4ccccc4)cc3)c3cnccn3)CC2)c2ccccc21 (stereo not drawn) | . | . | . | . | . | .
COc1cccc(NC(=O)N(C)C[C@H]2OCc3cn(nn3)CCCC(=O)N([C@@H](C)CO)C[C@@H]2C)c1 | . | . | . | . | . | .
Cc1cnc2ncc3sccc3c2c1 | . | . | . | . | . | .
CN1CCCC(CC2Oc3ccccc3Sc3ccccc32)C1 (stereo not drawn) | . | . | . | . | 99 | .
COC(=O)[C@@]1(C(C)C)N=C(c2cc(OC)c(OC)c(OC)c2)[C@]2(O1)C(=O)Nc1ccccc12 | . | . | . | / | / | /
COc1cccc(CN2CCN(C(=O)c3ccc(-c4ccccc4)cc3)CC2)c1 | . | . | 16 | . | . | .
CCOC(=O)C1CCCN(C(=O)c2ccc(S(=O)(=O)N3CCCC3)cc2)C1 (stereo not drawn) | . | . | . | . | 39 | .
CN1CCC2(CC1)N=C(c1ccc(F)cc1)C(=S)N2C(=O)c1ccc(C(C)(C)C)cc1 | . | . | . | . | 49 | .
CCOc1ccc(S(=O)(=O)Nc2cccc(C(=O)NCC(c3ccccc3)N(C)C)c2)cc1 (stereo not drawn) | . | . | . | . | . | .
Cc1cccc(Cn2c(N3CCN(C)CC3)nc3c2c(=O)[nH]c(=O)n3C)c1 | . | . | . | . | . | .
C[C@H](NC(=O)[C@@H]1CSC2c3ccccc3C(=O)N21)C(=O)NC1CCCCC1 (stereo partly drawn) | . | . | . | . | . | .
COc1cccc(NC(=O)N(C)C[C@H]2Oc3cc(Br)ccc3S(=O)(=O)N([C@H](C)CO)C[C@H]2C)c1 | 28 | . | . | . | 20 | .
CN(C)CCC(O)(c1ccccc1)c1ccccc1 | . | . | . | . | 66.6 | .
SMILES | CHO-K1 Ca antag | CHO-K1 Ca PAM | CHO-K1 Ca ag | CHRM1 PAM | CHRM1 antagonist | CHRM1 agonist
Nc1nonc1-n1nnc(C(=O)N/N=C/c2ccc(F)cc2)c1-c1ccc2c(c1)OCO2 | . | . | . | . | . | .
COc1cc2c(cc1OC)CN(CC(=O)Nc1ccc(S(=O)(=O)N3CCCC3)cc1)CC2 | . | . | . | . | . | .
COc1ccc(-c2oc(NC(=O)CSc3ncn[nH]3)c(C#N)c2-c2ccc(OC)cc2)cc1 | . | . | . | . | . | .
CN(C)c1ccc(-c2cc(NC=O)c3ncc(-c4ccc(F)c(Cl)c4)n3c2)cc1 | . | . | 20 | . | . | .
COc1ccc(CCNC(=O)c2ccc(CS(=O)(=O)c3ccc(Cl)cc3)o2)cc1OC | . | . | 16.8 | . | 30.1 | .
Cc1ccc(C)c(NC(=O)Cn2nc(C(F)(F)F)cc2C2CC2)c1 | . | . | . | 26 | . | .
CN1CCC(=C2c3ccccc3Sc3ccccc32)CC1 | . | . | . | . | 100 | .
COc1ccc(NC(=O)CCN2CCN(S(=O)(=O)c3cc(Cl)ccc3OC)CC2)cc1 | . | 62.2 | . | . | . | .
N#CC(C#N)=C(Nc1ccc(F)cc1)SCc1cccc(Br)c1 | 26 | . | . | . | . | .
COc1ccccc1N(CC(=O)N1CCN(Cc2ccccc2)CC1)S(=O)(=O)c1ccccc1 | . | . | . | . | . | .
CCCNC(=O)CSc1nnc(NC(=O)C2CC(=O)N(c3ccccc3OC)C2)s1 (stereo not drawn) | . | . | . | . | . | .
CC(=O)Nc1ccc(-c2ccnc3c2CC(C(=O)Nc2cccc(C(C)=O)c2)O3)cc1 (stereo not drawn) | . | . | . | . | . | .
Cc1ccccc1OCC(=O)N(Cc1ccc(N(C)C)cc1)C1CCS(=O)(=O)C1 (stereo not drawn) | . | . | . | . | . | .
COc1cccc(N2CCN(c3ccc4nnc(CCC(=O)Nc5ccc(C)cn5)n4n3)CC2)c1 | . | . | . | . | . | .
COc1ccc(N(C)S(=O)(=O)c2cccc(C(=O)OCC(=O)c3c(N)n(C)c(=O)n(C)c3=O)c2)cc1 | . | . | 21 | . | 42 | .
CCCCCCCOC(=O)C[N+](C)(C)CCOC1CC2CCC1(C)C2(C)C (stereo not drawn) | . | . | 27 | . | . | .
c1ccc(Oc2cccc(OCCCn3cncn3)c2)cc1 | . | . | . | 21 | . | .
COc1cc(CNC(=O)c2cc(-c3ccc(F)cc3OC)n[nH]2)cc(OC)c1 | . | . | . | . | . | .
COc1ccc(C(=O)C2CCCN(Cc3cnc(N4CCOCC4)s3)C2)c(OC)c1 (stereo not drawn) | . | . | . | . | . | .
O=C(O)/C=C/C(=O)N(CC1CCCO1)C1CC(=O)N(c2c(Cl)cccc2Cl)C1=O (stereo not drawn) | . | . | 16.7 | . | . | .
COc1cc(C(=O)NC2CC2)cc(OC)c1OC | . | . | . | / | / | /
Cc1c(Br)cccc1NC(=O)C1(C)CCN1CCc1ccccc1 (stereo not drawn) | . | . | . | . | . | .
CCOC(=O)C1CCN(C(=O)COc2ccc(Cl)cc2Cl)CC1 | 24 | . | . | . | . | .
CN(C)CCCOC(=O)C1c2ccccc2Oc2ccccc21 | . | . | . | . | 97.3 | .
